# Source: PubChem
# Pf growth 96h: P. falciparum growth inhibition at 96 hour, primary screen for plastid delayed-death inhibitors | P. falciparum luciferase reporter growth, 96 h | Potency, µM (doses to about 28.7 µM), without a hit: at the highest dose activity change, negative = inhibition, usual class: inhibitors | 320,000 compounds, 6.9% hits; further: on the % scale 0 is the no-effect control and ±100 the full control effect
#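 Luminescence readout: decreased luciferase signal marks inhibited growth of reporter-expressing P. falciparum in infected red cells (2% hematocrit, 0.05% parasitemia final), exposed to compound two generations (96 h, 37 C, 5% CO2).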
# Sm TGR block: blocks Schistosoma mansoni thioredoxin glutathione reductase; 360,000 compounds, 3% hits; AID 485364; Potency, µM (titrated, usually from 114 µM), inactives show at the highest dose activity change, negative = inhibition, usual class: inhibitors; Q962Y6; purified TGR, DTNB reduction, TNB absorbance 405 nm; further: on the % scale 0 is the no-effect control and ±100 the full control effect; nearly all actives have a fitted effect of over 60% in size
#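 TGR 20 nM + NADPH 100 uM (dispensed conc.), cpd preinc 15 min RT; start with NADPH (500 uM addition) then DTNB (15 mM addition). Kinetic TNB absorbance, 405 nm filter. Four-parameter Hill fit across titration.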
# NS1 function inh: inhibitors of influenza NS1 protein function; Potency, µM (doses to about 46.1 µM), for inactives: at the top dose activity, positive = more growth; 270,000 compounds, 0.4% hits; calls by dose curve; further: actives are rising curves; nearly all actives have a fitted effect of over 50% in size
#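 A cell-based growth assay was used: compounds that relieve NS1-induced slow growth of budding yeast raise OD600. Assay medium was yeast nitrogen base with ammonium sulphate and -URA supplement, pH 6.0, with 2% galactose.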
# Pf growth 48h: P. falciparum growth inhibition at 48 hours (one generation); P. falciparum luciferase growth in erythrocytes, 48 h; Potency, µM (titrated, usually from 28.7 µM), inactives show at the top dose activity change, negative = inhibition, usual class: inhibitors; 310,000 compounds, 5.9% hits; further: on the % scale 0 is the no-effect control and ±100 the full control effect
#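 Luminescence readout; reporter = integrated firefly luciferase in P. falciparum. RBC culture at 2% hematocrit, 0.1% parasitemia final, 37 C/5% CO2; decreased signal taken as growth inhibition.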
# AMA1 RON2 block: inhibitors of Plasmodium falciparum AMA1-RON2 interaction | AlphaScreen AMA1-biotinylated RON2 peptide binding | Potency, µM (top dose mostly 58.2 µM), for inactives: at the top dose activity change, negative = inhibition, usual class: inhibitors | 360,000 compounds, 0.2% hits;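 further: 0% = vehicle wells and -100% = peptide control; nearly all actives have a fitted effect of over 45% in size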
#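 AMA1 (3D7) with his tag at 25 nM final met compounds first, then biotinylated RON2 peptide at 25 nM; detection used donor plus acceptor beads, 10 µg/mL apiece, read by AlphaScreen after 30 min at room temperature.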
# The depositor's hits bear a star; ? = inconclusive; / = no result given; [ ] = remark or other dose. In the library only some 11% were active in any assay of this set; here they are far more common. Unless noted, the call rests on the fitted dose curve; in most records, active means well fitted curve in the direction sought with a large enough effect; inconclusive means small, poorly fitted or top-dose-only effect, or another doubt; inactive means no such curve, though single readings can be large; an effect the other way counts as inactive or inconclusive. Potency means the concentration at half of the fitted maximal effect.
SMILES,Pf growth 96h,Sm TGR block,NS1 function inh,Pf growth 48h,AMA1 RON2 block
CC(C)C(C(=O)NCc1ccccc1)N(CC1CCCO1)C(=O)CNS(=O)(=O)c1ccccc1 (stereo not given),-4%,-5%,-17%,?,-1%
CC(=O)Nc1nc(-c2ccc3c(c2)CCN3S(C)(=O)=O)cs1,27%,/,5%,-23%,-4%
O=C1NN=C(CSc2n[nH]c(=S)s2)CS1,34%,40µM*,7%,-12%,41%
COC(=O)c1ccc(COc2ccc(-c3nnn(CC(=O)NC(C)(C)C)n3)cc2)cc1,7.4µM*,4%,15%,?,-1%
O=C(N/N=C/c1ccccn1)c1cc(-c2ccccc2)nc2ccccc12,13µM*,6%,?,?,78%
COC(=O)[C@@H]1CCCN1C(=O)CCc1nnc(C2CCCCC2)o1,17µM*,-8%,3%,24%,-9%
Cc1nc(NC(=O)c2c(-c3ccccc3)c(-c3ccccc3)nn(C)c2=O)sc1C,/,-1%,/,/,/
CCOC(=O)c1c(C)[nH]c2cc(Br)c(O)cc12,/,0%[11.4 µM],-30%,/,10%
CCN(CC)S(=O)(=O)c1ccc(N2CCCCC2)c(C(=O)Nc2ccccc2N2CCOCC2)c1,4.1µM*,-7%,5%,/,-11%
Cc1ccc(C(=O)N/C(=C\c2ccco2)C(=O)NCCCn2ccnc2)cc1C,-1%,2%,?,-9%,17µM*
O=C(CSc1nnc(-c2ccncc2)n1-c1ccccc1)NCC1CCCO1 (stereo not given),-21%,-2%,/,-26%,-14%
COc1ccc(F)c(CN2CCN(CCc3ccccc3)C(CCO)C2)c1 (stereo not given),3.7µM*,-1%,10%,-23%,-25%
CCN1C(=O)[C@H]2[C@@H](c3ccc(C)cc3)N3C(=O)N(c4cccc(Br)c4)C(=O)[C@@]3(C)[C@H]2C1=O,/,/,/,/,-1%
NC1=NS(=O)(=O)NC1c1ccc(Br)cc1 (stereo not given),20%,0%,8%,0%,4%
O=C(CN(c1cccc(Cl)c1)S(=O)(=O)c1ccc(Cl)cc1)N1CCc2ccccc2C1,62%,1%,?,12µM*,0%
C=CCN1C(=O)C(C)NC1=S (stereo not given),6%,10%,5%,25%,-3%
Cc1ccc2c(c1)C(=C(C#N)C#N)C(=O)N2CCN1CCOCC1,-5%,3.2µM*,1%,-5%,7%
Cc1cc(C)c2nc(NNC(=O)c3cc(-c4cccs4)nc4ccccc34)sc2c1,3.3µM*,-1%,2%,1.9µM*,67%
c1ccc(SC23CC4CC(CC(C4)C2)C3)nc1,/,/,/,/,0%
COc1ccc(C2C3=C(CC(C)(C)CC3=O)N(CCN3CCOCC3)C3=C2C(=O)CC(C)(C)C3)cc1,-26%,-29%,-2%,-16%,-1%
COc1cc(NC(=O)CCn2cnc3ccccc3c2=O)cc(OC)c1,/,-9%,/,/,/
CCOC(=O)CSc1nnc(CNc2ccc(Cl)cc2)n1-c1ccccc1,/,-11%,-197%,2%,-5%
Cc1onc(-c2ccccc2)c1C(=O)OCC(=O)Nc1ccc(Cl)cc1,-6%,-3%,/,?,16%
CN(C)C1=NC[C@H](Cc2ccccc2)N1CCCCc1ccccc1,?,-13%,/,13µM*,0%
Cc1ccc2c(c1)C1CN(C)CCC1N2C(=O)Nc1cccc(Cl)c1 (stereo not given),?,9%,-31%,?,-15%
SMILES,Pf growth 96h,Sm TGR block,NS1 function inh,Pf growth 48h,AMA1 RON2 block
Cc1ccc(OCCNC(=O)c2cc(C3CC3)nc3c2cnn3C(C)C)cc1,?,-14%,/,?,-2%
Cc1cc2c(cc1C)N(Cc1ccc(Cl)cc1)C1=NCCCN12,/,/,/,/,-25%
COc1ccc(CCN(C)C(=O)c2cc(-c3ccccc3)nc3ccccc23)cc1OC,7.4µM*,?,-45%,13µM*,0%
O=C(Nc1ccsc1C(=O)NC1CCCCC1)c1ccc(F)cc1,1.7µM*,0%,-4%,1.7µM*,-1%
O=C1[C@H]2CCCC[C@H]2C(=O)N1CCCCN1CCN(c2nsc3ccccc23)CC1,12µM*,/,/,?,-11%
COC(=O)c1cc(S(=O)(=O)NCC2CCN(Cc3ccccc3F)CC2)c[nH]1,27%,10%,-7%,15%,9%
CNC(=O)C(C)N1c2cccc3cccc(c23)S1(=O)=O (stereo not given),18%,8%,-2%,4%,6%
COc1ccc(C(=O)Nc2ccc(-n3nncc3-c3ccc(OC)c(OC)c3)cc2)cc1,/,-7%,/,/,/
Cc1cccc(NC(=O)NC2CCCc3ccccc32)c1 (stereo not given),37%,4%,-15%,-15%,-13%
COC(=O)c1c(NC(=O)c2nc3ccccc3s2)sc2c1CCN(C(C)=O)C2,10µM*,-10%,-75%,/,79%
CCCNC(=O)C1CCN(S(=O)(=O)c2ccc3c(c2)OCCO3)CC1,-17%,-3%,/,?,6%
Cc1ccc(C(=O)CCS(=O)(=O)c2ccc(F)cc2)cc1,2%,0.32µM*,-3%,0%,0%
CCc1cc(CNC(=O)C2CCC(=O)N(CCc3cccc(F)c3)C2)on1 (stereo not given),13µM*,-3%,2%,3%,-1%
COc1ccc(Cn2c(SCC(N)=O)nc3c(sc4ccccc43)c2=O)cc1,/,3%,/,/,/
CCCC(=O)C1=C(O)C(C(=O)OC)C(C)(C)CC1=Nc1ccc(C)cc1 (stereo not given),19%,14%,-3%,5.2µM*,16%
O=C1c2[nH]nc(-c3ccccc3O)c2C(c2ccccc2)N1Cc1ccco1 (stereo not given),?,-22%,/,12µM*,51%
COc1ccc(O[C@H]2C=C[C@@H](c3ccccc3)O[C@@H]2CO/N=C(\C)CCN2CCCCc3nc(C)c(C)cc32)cc1,?,-23%,-69%,1.7µM*,/
COc1ccc(C2C(C#N)=C(N)Oc3c2oc(CO)cc3=O)cc1 (stereo not given),0%,-4%,/,10%,8%
O=C(COC(=O)CNC(=O)c1ccccc1)NC1CCCC1,15%,-1%,/,30%,-1%
CCOc1cc(NC(=O)C2CC2)c(OCC)cc1NC(=O)c1cc(OC)c(OC)c(OC)c1,-19%,3%,-1%,-13%,4%
O=C(C1CCC(CNc2c(N3CCCCC3)c(=O)c2=O)CC1)N1CCCC1 (stereo not given),-1%,8%,-4%,-4%,0%
Cc1cccc(C(=O)N2CCc3cc(-c4nc(NC(=O)CN5CCCC5)sc4C)ccc32)c1,17%,2%,7%,?,27%
CCOC(=O)C1CCN(C(=O)c2cccnc2Oc2ccc(Cl)cc2)CC1,-2%,11%,-2%,-5%,1%
N#CC1=C2SCN(Cc3ccccc3)CN2C(=O)CC1c1ccccc1F (stereo not given),20%,-30%,-18%,/,0%
CCOc1ccc(CCNC(=O)c2cc(C)on2)cc1OCC,?,-5%,-1%,10µM*,8%
CCN1CCCC1CN(Cc1cc2ccc(C)c(C)c2[nH]c1=O)C(=O)Nc1ccccc1OC (stereo not given),?,-1%,10%,0%,-2%
